The campaign covered roughly 340,000 compounds. About 6,400 (1.9%) were called active. Not shown: some 4% with an inconclusive outcome. Shown is part of a subset that was picked to be rich in actives. Values without a mark were called inactive. The call rests on the fitted dose curve; in most records, active means well fitted falling curve with a large enough effect; inconclusive means small, poorly fitted or top-dose-only effect; inactive means no such curve, though single readings can be large or run the other way.
target: ATP-dependent Clp protease proteolytic subunit (Bacillus subtilis (strain 168)) (UniProt P80244); assay: qHTS Assay for Activators of ClpP; further: the source files actives as falling curves though it sought activators and does not explain the sign; nearly all actives have a fitted effect of over 65% in size; details: purified B. subtilis ClpP, FRET peptide cleavage, 20 min; series mostly up to 57.5 µM; activity change, negative = active: at the top concentration
Summary of the method: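 ClpP 10 microg/mL final, pH 8 Tris/KCl buffer with BSA, glycerol, Tween-20; compound pinned in; FRET-FV substrate; RT 20 min; Ex320/Em430; ΔFRET vs ADEP 5.8 microM, DMSO, no enzyme.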
Potency means the concentration at half of the fitted maximal effect.

In order of rising “activity change, negative = active” value:
1. CC(=O)Nc1cccc(-c2cc3nc(NCc4cccnc4)n(C)c(=O)c3s2)c1  -19.5%
2. CC(=O)C1=CCC(c2ccccc2)N(S(=O)(=O)c2ccc(C)cc2)C1 (stereo not given)  -14%
3. C=CCc1cccc2cc(C(=O)N3CCN(C(=O)OCC)CC3)c(=O)oc12  -12.7%
4. Brc1ccc2nc(-c3ccccc3)c(Cc3ccccc3)n2c1  -9.97%
5. COc1cc2nc(Cl)nc(NC3CC3)c2cc1OC  -8.73%
6. CCOC(=O)C(=O)C1C(=O)Nc2ccccc21 (stereo not given)  -7.79%
7. CC(C)C(=O)N1CCC2(CC1)Oc1ccc(F)cc1C(=O)C21CC(c2ccccc2)=NO1 (stereo not given)  -6.58%
8. COc1ccc(CCNC(=O)COC(=O)c2cnc(Cl)c(Cl)c2)cc1  -4.01%
9. O=C1NC[C@H](Cc2ccc(O)cc2)N(C[C@@H]2CCCN2C[C@H](Cc2ccccc2)N2C[C@H](Cc3ccccc3)N(CC3CCCCC3)C(=O)C2=O)C1=O  -3.68%
10. CC(C)OC(=O)C(C#N)c1nc2ccccc2nc1N1CCN(Cc2ccccc2)CC1 (stereo not given)  -3.63%
11. CCOC(=O)[C@]12CCCC=C1N(Cc1cccc3ccccc13)C(=O)[C@H](CC(=O)NCC13CC4CC(CC(C4)C1)C3)C2  -3.53%
12. COc1ccc(C(c2nnnn2C2CCCC2)N2CCN(C/C=C/c3ccccc3)CC2)cc1 (stereo not given)  -3.35%
13. O=C(c1ccco1)N(Cc1cccs1)c1ccc(O)cc1  -3.06%
14. COc1cccc(C(O)c2nc(-c3ccc(C)c(C)c3)cs2)c1 (stereo not given)  -3%
15. C[C@@H]1CN([C@@H](C)CO)C(=O)CCCn2nncc2CO[C@H]1CN(C)C(=O)Nc1ccc(C(F)(F)F)cc1  -2.86%
16. CCOC(=O)CN1CCC(c2ccccc2)CC1  -2.84%
17. CC(=O)Nc1cnc(-c2ccc(O)cc2C)cn1  -2.26%
18. COc1ccc(CCNC(=O)CSc2nnc3ccc(-c4ccncc4)nn23)cc1  -2.01%
19. COc1cccc(CNC(=O)CSc2c3c(nc4cc(Cl)ccc24)CCCC3)c1  -1.55%
20. CN(N=O)c1ccc(C=C2c3ccccc3-c3ccccc32)cc1  -1.46%
21. CN(/N=C/c1ccccc1)C(=S)c1ccccc1  -1.22%
22. CCOC(=O)N1CCN(C(=O)C(=O)Nc2sc3c(c2C#N)CC(C)(C)OC3)CC1  -0.849%
23. CCCCN(C=O)c1c(CC)nc2c(OCc3ccccc3C(=O)OC)cccn12  -0.714%
24. CCN1C(=O)N[C@@H](c2ccccc2)C(C(=O)OC)=C1C  -0.536%
25. CC1(C)Cc2c(sc(NC(=O)C(=O)N3CCOCC3)c2C#N)CO1  -0.519%
26. Cc1ccc(-c2cnc(C(O)c3cccc(C)c3C)[nH]2)cc1 (stereo not given)  -0.238%
27. Cc1nc(C(=O)NCc2ccccc2)sc1C1(C)CC(c2cccnc2)=NO1 (stereo not given)  -0.0404%
28. CC1(C)Cc2cccc(OCC(=O)NCc3ccccc3)c2O1  0.208%
29. CCOC(=O)NC(C(F)(F)F)(C(F)(F)F)P(=O)(c1ccccc1)c1ccccc1  0.601%
30. OCC1OC(n2cnc3c(N4CCCC4)ncnc32)C(O)C1O (stereo not given)  0.893%
31. Nc1nc2cc(Cl)ccc2n1N  0.944%
32. COc1ccc(CCNC(=O)CSc2nc(C)nc3c2oc2ccccc23)cc1OC  1.33%
33. CCOC(=O)C1=CCC2C(=O)N(Cc3ccccc3)C(=O)C12 (stereo not given)  1.34%
34. CCOC(=O)[C@]12CCCC=C1N(CCC1=CCCCC1)C(=O)[C@H](CC(=O)NCCCCc1ccccc1)C2  1.64%
35. Cc1ccc(S(=O)(=O)N2CCC(=O)N([C@H](COCc3ccccc3)C(C)C)CC2)cc1  1.87%
36. CN(CC(=O)O)C(=O)c1ccccc1  1.88%
37. CN(C)C1=C2C=CC=CC2/C(=C2/C=Cc3ccccc32)C=C1 (stereo not given)  2.14%
38. COC(=O)[C@]12CCCCC=C1N(CCC1=CCCCC1)C(=O)[C@H](CC(=O)N1CCSCC1)C2  3.9%
39. CC(C)c1cc(Cn2c3ccccc3c(=O)n2C(C)Cn2cc(C3CC3)nn2)on1 (stereo not given)  4.78%
40. O=C(Nc1ccccc1C(F)(F)F)c1nc(S(=O)(=O)Cc2ccccc2F)ncc1Cl  5.4%
41. CCOc1cccc2cc(C(=O)OCC(=O)Nc3c(C)cccc3CC)c(=O)oc12  12.9%

In the case of `C=CCc1cccc2cc(C(=O)OCC)c(=O)oc12`, the Potency was 35.5 µM (active).
`COc1cccc(-c2ccc(C#N)c(SCC(=O)NCCc3ccc(Cl)cc3)n2)c1` was tested, and the Potency was 35.5 µM (active).
In the case of `COc1ccc(CCNC(=O)CSc2nc(-c3ccc(OC)c(OC)c3)ccc2C#N)cc1`, the Potency was 17.8 µM (active).
`Cc1nc(NCc2ccccc2)c(C(N)=O)c2c1COC(C)(C)C2` was tested, and the Potency was 22.4 µM (active).
With `CC(C)c1nc(N2CCOCC2)c(C#N)c2c1COC(C)(C)C2` the Potency was 15.8 µM (active).
For `CC(C)C(=O)N1CCN(c2nc(-c3ccccc3)c3c(c2C#N)CC(C)(C)OC3)CC1`, the Potency was 28.2 µM (active).
In the case of `CCOC(=O)NN1C(=O)c2ccccc2NC1c1ccccc1O` (stereo not given), the Potency was 25.1 µM (active).
For `CCOC(=O)NN1C(=O)c2ccccc2NC1c1cccc(O)c1` (stereo not given), the Potency was 31.6 µM (active).
`CN(O)C(=S)c1ccccc1` was tested, and the Potency was 11.2 µM (active).
